An excerpt weighted towards active compounds, which were near 2.4% of everything screened.
Pol kappa inh: qHTS for Inhibitors of Polymerase Kappa; purified Pol kappa, fluorescent DNA synthesis assay, 10 min; Potency, µM (series often up to 107 µM), without a hit: at the top dose activity, negative = inhibition, usual class: inhibitors; 0.53% of 400,000 active; AID 588579, 2011; note: % is set by controls: 0 for no effect and ±100 for the full control effect
Target sequence (Q9UBT6 whole entry, looked up): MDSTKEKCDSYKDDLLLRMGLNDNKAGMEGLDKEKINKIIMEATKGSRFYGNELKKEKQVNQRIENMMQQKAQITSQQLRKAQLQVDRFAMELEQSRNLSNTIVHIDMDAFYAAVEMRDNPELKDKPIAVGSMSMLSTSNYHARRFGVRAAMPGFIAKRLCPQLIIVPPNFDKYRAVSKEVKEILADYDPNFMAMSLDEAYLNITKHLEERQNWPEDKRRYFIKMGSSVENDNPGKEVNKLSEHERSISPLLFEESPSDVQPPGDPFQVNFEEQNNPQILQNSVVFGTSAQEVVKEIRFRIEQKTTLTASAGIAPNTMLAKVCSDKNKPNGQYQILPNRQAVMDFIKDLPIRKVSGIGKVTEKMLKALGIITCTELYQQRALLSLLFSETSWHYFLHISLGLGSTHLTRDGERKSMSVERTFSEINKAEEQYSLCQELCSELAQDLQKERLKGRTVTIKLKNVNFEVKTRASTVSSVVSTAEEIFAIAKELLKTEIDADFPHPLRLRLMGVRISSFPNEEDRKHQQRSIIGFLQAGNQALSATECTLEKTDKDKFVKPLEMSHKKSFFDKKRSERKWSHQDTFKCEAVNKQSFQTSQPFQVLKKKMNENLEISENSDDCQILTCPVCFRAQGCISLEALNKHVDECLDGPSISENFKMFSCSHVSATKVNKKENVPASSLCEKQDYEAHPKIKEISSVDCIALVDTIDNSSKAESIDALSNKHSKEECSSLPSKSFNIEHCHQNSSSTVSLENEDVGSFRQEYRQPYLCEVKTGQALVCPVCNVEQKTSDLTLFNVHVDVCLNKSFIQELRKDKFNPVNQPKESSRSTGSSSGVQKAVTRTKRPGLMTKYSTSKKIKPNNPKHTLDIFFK
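Here, compound and 10 nM enzyme are combined for 15 min at room temperature; adding 50 nM substrate (final) starts DNA synthesis, tracked by fluorescence at 0 and 10 min against buffer-only wells.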
Pol beta inh: qHTS Assay for Inhibitors of DNA Polymerase Beta; P06746; Pol beta primer extension/strand displacement, fluorescence kinetic; Potency, µM (series often up to 114 µM), for the others: top-dose activity change, negative = inhibition, usual class: inhibitors; 1.3% of 340,000 active; note: % is set by controls: 0 for no effect and ±100 for the full control effect
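Pol beta (10 nM) was preincubated with compound for 15 min at room temperature. The reaction was then started with 50 nM substrate and read immediately and after a further 10 min at room temperature.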
FEN1 inhibitor: qHTS Assay for the Inhibitors of Human Flap endonuclease 1 (FEN1); P39748; Recombinant FEN1 flap cleavage, fluorescence, 15 min; Potency, µM (titrated, usually from 114 µM), inactives show at the top dose activity change, negative = inhibition, actives largely listed as inhibitors; 0.35% of 390,000 active; note: % is set by controls: 0 for no effect and ±100 for the full control effect; nearly all actives have a fitted effect of over 65% in size
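Potency values derive from four-parameter Hill fits of normalized qHTS data. The reaction used 10 nM FEN1 preincubated 15 min at room temperature with compound, then 50 nM DNA substrate, read at 0 and 15 min.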
Pol iota inh: qHTS for Inhibitors of Polymerase Iota. Pol iota fluorescent replication assay, 10 min. Potency, µM (top dose mostly 115 µM), for inactives: top-dose activity, negative = inhibition, hits mostly inhibitors. 1% of 390,000 active
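Pol iota at 10 nM preincubated 15 min with compounds at room temperature; reaction started with fluorescent substrate, 50 nM final. Fluorescence read kinetically at 0 and 10 min; buffer-only wells as negative control.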
Pol eta inh: qHTS for Inhibitors of Polymerase Eta; DNA polymerase eta (Homo sapiens), Q9Y253; recombinant Pol eta, fluorescent DNA replication assay; Potency, µM (series often up to 114 µM), inactives show at the top dose activity change, negative = inhibition, usual class: inhibitors; 1.2% of 390,000 active; AID 588591, 2011; note: % is set by controls: 0 for no effect and ±100 for the full control effect
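Pol eta (10 nM) was preincubated with compounds for 15 min at room temperature, after which fluorescent replication substrate (50 nM final) was added to start the reaction. Fluorescence was read kinetically at 0 and 10 min.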
WRN helicase inh: qHTS for Inhibitors of WRN Helicase. Bifunctional 3'-5' exonuclease/ATP-dependent helicase WRN (Homo sapiens), Q14191. WRN helicase unwinding, fluorescent forked duplex, kinetic. Potency, µM (titrated, usually from 114 µM), for inactives: at the highest dose activity change, negative = inhibition, hits mostly inhibitors. 0.46% of 360,000 active. AID 651768, 2012; note: % is set by controls: 0 for no effect and ±100 for the full control effect; nearly all actives have a fitted effect of over 55% in size
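WRN at 20 nM final preincubated with compound 15 min at room temperature; reaction started with 100 nM fluorophore/quencher forked duplex oligonucleotide and 2 mM ATP final. Unwinding followed kinetically by red fluorescence (ex 525, em 598 nm).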
Active calls of the source: *; u = inconclusive; x = not tested or not shown; ! = a repeat was not active; [ ] = remark or other dose. Calls come from the whole dose curve; as a rule, active = well fitted curve in the direction sought with a large enough effect; inconclusive = small, poorly fitted or top-dose-only effect, or another doubt; inactive = no such curve, though single readings can be large; an effect the other way counts as inactive or inconclusive. Potency is the fitted concentration of half-maximal effect.

SMILES	Pol kappa inh	Pol beta inh	FEN1 inhibitor	Pol iota inh	Pol eta inh	WRN helicase inh
CC(=O)OCC(NC(=O)C(CCCCNC(=O)OCc1ccccc1)NC(=O)OC(C)(C)C)C1OC(n2ccc(=O)[nH]c2=O)C(OC(C)=O)C1OC(C)=O (stereo not given)	-9.6%	x	0.2%	16.6%	x	x
O=C1N=c2ccc([N+](=O)[O-])cc2=C1c1sc(=O)[nH]c1O	89.1µM*	1.1%	u	15.2%	-19.4%	u
CCOC(=O)c1ccc(N2C(=O)c3n[nH]c(-c4ccco4)c3C2c2ccccc2OC)cc1 (stereo not given)	-11.6%	0.2%	-22.2%	-13.5%	-4.5%	x
O=C(CNC(=O)N1CC(=O)Nc2ccccc21)Nc1cc(Cl)ccc1Cl	1.1%	39.4%	39.8µM*	-23.3%	-7.2%	1.0%[11.6 µM]
COc1cc(/C=C/c2nc3ccccc3s2)cc(OC)c1O	-17.2%	22.4µM*	u	152.3%	u	-6.7%
Nc1ccc(N)c(C(=O)O)c1	6.31µM*	0.398µM*	u	2.51µM*	1.26µM*	31.6µM*
O=c1[nH]c(/C=C/c2ccccc2)c([N+](=O)[O-])c(=O)[nH]1	-6.2%	u	-5.4%	u	u	-26.0%
O=C(Nc1cccc(Cl)c1)c1cnccn1	2.0%	39.4%	0.8%	115.7%	6.2%	-1.6%
S=c1nc(C2CCCCC2)[nH]c2ccccc12	-8.6%	0.1%	-6.4%	22.6%	-15.5%	-2.6%
Cc1cccc(OCC(=O)N(Cc2ccc(C(C)(C)C)cc2)Cc2ccco2)c1	-14.0%	-22.0%	-8.4%	26.2%	-19.9%	x
Cc1ccc2c(c1)c1c(c(=O)n(-c3ccccc3C)c(=O)n1CC(=O)NCCC1=CCCCC1)n2C	-12.4%	0.0%	-2.0%	20.9%	-10.8%	x
COc1ccccc1CNc1cc(-c2ccccc2)nc2nncn12	-4.3%	39.2%	-13.1%	-2.7%	-12.4%	x
Fc1ccc(N2CCN(c3ncnc4[nH]ncc34)CC2)cc1	-2.0%[60.1 µM]	5.3%	-4.2%	5.3%	-8.7%	x
CC[C@]12c3[nH]c4cc(-c5ccco5)ccc4c3CCN1C(=O)[C@@H](CC(=O)NCCC1=CCCCC1)C[C@@H]2C(=O)N1CCN(C(=O)c2ccco2)CC1	28.2µM*	x	-7.3%	7.94µM*	-9.7%	-4.7%[11.6 µM]
CN1CCc2nc3sc(C(=O)C45CC6CC(CC(C6)C4)C5)c(N)c3cc2C1	u	50.1µM*	u	0.0%	u	u
Cc1ccc2c(=O)cc(C(=O)NCCc3ccc(S(N)(=O)=O)cc3)oc2c1	-90.2%	u	-21.1%	44.7µM*	22.4µM*	u
O=C(CN1C(=O)S/C(=C\c2ccccc2)C1=O)NC1CCS(=O)(=O)C1 (stereo not given)	9.8%	42.1%	5.8%	45.4%	-2.1%	0.1%
COc1ccc(-c2nc3sc(CCNC(=O)c4ccc(C(C)(C)C)cc4)c(C)n3n2)cc1	-9.3%[60.1 µM]	-2.4%	4.5%	8.4%	-12.3%	x
CC1=CC(C)(C)N2C(=O)C(=Nc3ccc(O)cc3)c3cccc1c32	-27.1%	0.3%	u	7.94µM*	20µM*	u
COc1ccc(-n2nc(C(=O)NCC(=O)Nc3cccc(Cl)c3)c3ccccc3c2=O)cc1OC	3.5%	25.1µM*	-24.0%	47.8%	u	-3.4%
COc1ccc(C(=O)NCC(=O)OCC(=O)Nc2ncc(Cl)cc2Cl)cc1[N+](=O)[O-]	-23.1%	x	-9.9%	19.2%	50.1µM*	-8.7%[11.6 µM]
COc1ccc(C=C2C(=O)c3ccccc3C2=O)cc1O	-8.2%	-5.3%	u	17.8µM*	-29.5%	-21.0%
Cc1ccc(CN2CCC(CNc3ncnc4onc(-c5ccc(F)cc5)c34)CC2)cc1	-12.4%	-11.2%	-6.3%	12.9%	-1.5%	x
COc1ccc(NC(=O)CSc2nc(-c3ccco3)nc3cc(=O)[nH]n23)cc1	u	25.1µM*	-2.5%	79.4µM*	u	x
C#CCOCCOCCOCCNc1nc(N2CCN(C(=O)CCCCCCCCCCNC(=O)[C@H](CCCCN)n3cc(C[C@@H](C)CC)nn3)CC2)nc(N2CCN(C(=O)CCCCCCCCCCNC(=O)[C@H](CCCCN)n3cc(C[C@@H](C)CC)nn3)CC2)n1	-2.6%	x	22.4µM*	20.3%	79.4µM*	50.1µM*
SMILES	Pol kappa inh	Pol beta inh	FEN1 inhibitor	Pol iota inh	Pol eta inh	WRN helicase inh
C(=C\c1ccco1)/c1nc2ccccc2[nH]1	-2.7%	-17.5%	-15.6%	2.4%	-19.3%	1.2%
COc1ccc2oc(C(=O)Nc3ccccc3N3CCOCC3)c(C)c2c1	-10.2%	x	-8.4%	u	3.9%	-1.8%
CC(CC(C)(C)C)CP(=O)(O)CC(C)CC(C)(C)C (stereo not given)	2.5%[60.1 µM]	x	x	x	x	x
O=C(NC1CCCCC1)N1CCCc2ccccc21	-0.5%	82.8%	-13.4%	16.0%	-10.3%	9.4%
NCC1CCC(N)C(O[C@@H]2C(O)[C@H](O[C@H]3OC(CO)C(O)C(N)C3O)[C@@H](N)C[C@H]2N)O1 (stereo not given in full)	-3.4%[60.1 µM]	x	x	x	x	x
Cc1ccc(S(=O)(=O)c2cn(C)c3cc(N4CCCCCC4)c(F)cc3c2=O)cc1	1.3%	28.9%	1.3%	-1.5%	-24.3%	x
Cc1cc(NC(=O)C(C)Sc2nnc(NCc3ccco3)s2)no1 (stereo not given)	-14.5%	x	1.6%	39.8µM*	u	-11.3%
CN(C)CCN(C(=O)/C=C/c1cccs1)c1nc2c(F)cc(F)cc2s1	-7.5%	39.8µM*	17.1%	u	-38.2%	-30.4%
O=C(O)c1ccc(OCc2ccc(C(=O)O)o2)cc1	-6.6%	u	-0.4%	8.6%	31.6µM*	19.1%
CC/C(C)=N/Nc1nc2c(c(=O)[nH]c(=O)n2C)n1Cc1ccccc1	-36.5%	u	-23.9%	15.8µM*	u	-2.7%[11.6 µM]
N#C/C(=C\c1ccc(Sc2ccc(Cl)cc2)o1)c1nc2ccccc2[nH]1	-8.1%	15.8µM*	u	u	u	-5.7%
COC(=O)c1ccccc1NC(=O)c1cc2nc(C3CC3)cc(C(F)(F)F)n2n1	-21.7%	50.1µM*	1.4%	u	79.4µM*	-4.9%[57.1 µM]
C#CCOCCOCCOCCNc1nc(N2CCN(C(=O)CCCCCCCCCCNC(=O)[C@H](CCCCN)n3cc(CCO)nn3)CC2)nc(N2CCN(C(=O)CCCCCCCCCCNC(=O)[C@H](CCCN=C(N)N)n3cc(C[C@@H](C)CC)nn3)CC2)n1	u	x	22.4µM*	u	79.4µM*	35.5µM*
CCN(c1ccccc1)c1nc(N)nc(C#N)n1	-16.4%	x	-10.7%	5.6%	x	x
CCC(CO)Nc1ncnc2c1cnn2-c1ccc(C)cc1 (stereo not given)	-1.1%[60.1 µM]	3.4%	-2.8%	27.2%	-4.2%	x
CCOC(=O)c1c(NC(=O)C2CCCO2)sc(C(=O)OC(C)(C)C)c1C (stereo not given)	-6.3%	12.6%	-0.4%	8.0%	-3.7%	-15.9%
C[N+](C)(C)CCN1CCc2ccccc21	x	x	x	x	x	4.7%
O=c1cc(-c2ccc(O)c(O)c2)oc2cc(O[C@@H]3O[C@H](CO)[C@@H](O)[C@H](O)[C@H]3O)cc(O)c12	2.51µM*	x	u	6.31µM*	8.91µM*	u
O=C(COC(=O)c1ccc(NS(=O)(=O)c2cccs2)cc1)Nc1nc2c(F)c(F)c(F)cc2s1	u	28.2µM*	-32.2%	39.8µM*	20µM*	-34.6%
CCOC(=O)c1c(-c2ccc(C)cc2)csc1NC(=O)/C(C#N)=C/c1ccc(O)c(OC)c1	-31.5%	4.5%	u	u	28.2µM*	-34.9%
CCn1c(CSc2nccn2C)nc2cc(C(=O)O)ccc21	-3.2%	-16.2%	-8.0%	u	u	79.4µM*

Bioassay records (PubChem)
